# From the supplement of paper PMC10941209
# System: HFF
# Experiment: cell viability relative to DMSO control; higher = less cytotoxic
# Conditions: 1 µM; 72 h
# Procedure: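 Single-dose cytotoxicity screen of the MMV Pandemic Response Box at 1 uM on human foreskin fibroblasts (HFF), 72 h at 37 C. Viability measured by MTT (OD 550 nm) and normalised to the DMSO control (% survival).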
row,SMILES,cell viability [%]
1,Clc1cc(Cl)c2c(c1)CCc1ccccc1C2n1ccnc1 (configuration not stated),80.7
2,COc1ccc2nc(-c3ccccc3)cc(O)c2c1,75
3,CCC(C)n1ncn(-c2ccc(N3CCN(c4ccc(OCC5COC(Cn6cncn6)(c6ccc(Cl)cc6Cl)O5)cc4)CC3)cc2)c1=O (configuration not stated),78.2
4,Cc1cc(O)c2c(c1)C(=O)c1c(I)c(O)c(I)c(O)c1C2=O,71.9
5,CC(=N)N1CC[C@H](SC2=C(C(=O)O)N3C(=O)[C@@H]([C@@H](C)O)[C@H]3C2)C1,63.8
6,COc1c(NC(=O)[C@H]2CC[C@@H](COc3ccc([N+](=O)[O-])cc3)CC2)c(F)cc2c(=O)c(C(=O)O)cn(C3CC3)c12,62.8
7,CC(C)CCN1C(=O)C(C2=NS(=O)(=O)c3cc(NS(C)(=O)=O)ccc3N2)=C(O)[C@@H]2[C@H]3CC[C@H](C3)[C@@H]21,67.8
8,O=C(c1ccc(F)cc1)N1CCN2C(=O)c3ccccc3C12c1ccccc1 (configuration not stated),63.3
9,O=C(NC(=O)N1CCCc2ccccc21)c1cccc(Cl)c1,75.5
10,CC(C)(C)c1ccc(C(=O)NC(=O)N2CCCc3ccccc32)cc1,63.5
11,COc1cc(NCc2ccc3nc(N)nc(N)c3c2C)cc(OC)c1OC,63.7
12,NC(=O)c1ccccc1NC(=O)c1ccc(C(=O)Nc2ccccc2C(N)=O)cc1,63.5
13,NC[C@H]1O[C@H](O[C@H]2[C@H](O)[C@@H](O[C@H]3O[C@H](CO)[C@@H](O)[C@H](N)[C@H]3O)[C@H](N)C[C@@H]2N)[C@H](N)C[C@@H]1O,68.2
14,COc1ccc2c(c1)cc(CNC(=O)c1cc3ccccc3o1)n2CC(=O)O,62.5
15,CC1(C)CC(NC(=O)C(=O)Nc2ccc(Cl)cc2)CC(C)(C)N1,69.1
16,COc1ccc(C(C)(C)C)cc1NC(=O)C(=O)c1ccc(OCCN2CCOCC2)c2ccccc12,69.1
17,O=C(NCc1ccccc1Cl)c1cnc2ccccc2n1,71.4
18,CN(O)C(=O)c1cc2c(CN3CCC[C@H]3C(N)=O)cn(Cc3ccc(F)cc3)c2cn1,64.1
19,CC[N+]1(C/C2=C/CCCCCC2)CCC(NC(=O)C2c3cc(Cl)ccc3Oc3ccc(Cl)cc32)CC1 (configuration not stated),65.6

row,SMILES,cell viability [%]
1,CC(=O)N[C@H](C)C(=O)N[C@H](Cc1ccccc1)C(=O)O,61.1
2,CC(=O)Nc1cc(NS(=O)(=O)c2ccc(Cl)cc2)cc2c(Cl)[nH]nc12,67.2
3,COc1nc2ccc(Br)cc2cc1[C@@H](c1ccccc1)[C@@](O)(CCN(C)C)c1cccc2ccccc12,72.3
4,CCc1nc2ccc(Cl)cn2c1C(=O)NCc1ccc(N2CCC(c3ccc(OC(F)(F)F)cc3)CC2)cc1,63.2
5,O=C(NN1C(=O)[C@@H]2[C@@H]3C=C[C@@H]([C@H]4C[C@@H]34)[C@@H]2C1=O)c1ccc(C(F)(F)F)cc1,71.8
6,O=C1CCC(N2C(=O)c3ccccc3C2=O)C(=O)N1 (configuration not stated),59
7,NC(=O)c1cnc2ccc(S(=O)(=O)c3ccccc3)cc2c1Nc1ccc(O)cc1,59.5
8,CC(C)c1ccc(COc2cccc(-c3cc([S+](C)[O-])c(C#N)c(=O)[nH]3)c2)cc1 (configuration not stated),76.9
9,Nc1cnn(C2OC(CO)C(O)C2O)c(=O)n1 (configuration not stated),63.5
10,CCCCOC(=O)Nc1cc2nc(C3CCCCC3)[nH]c2cc1N(CC)CC,72.1
11,O=C(CSc1nnc(Br)n1-c1ccc(C2CC2)c2ccccc12)Nc1ccc(C(=O)O)cc1Cl,66.5
12,O=c1oc2ccc(Br)cc2cc1CSc1ncc[nH]1,74.7
13,O=C(/C=C/n1cnc(-c2cc(C(F)(F)F)cc(C(F)(F)F)c2)n1)NNc1cnccn1,59.7
14,CCc1ccc(C2CC(C(F)(F)F)n3ncc(C(=O)NCc4ccc(OC)cc4)c3N2)cc1 (configuration not stated),76.2
15,Nc1ccc2oc(=O)ccc2c1I,69.6
16,OB1OCc2c1ccc(Cl)c2F,68.5
17,CC(=O)NC[C@H]1CN(c2ccc(N3CCSCC3)c(F)c2)C(=O)O1,67.2
18,O=S(=O)(NCB(O)O)c1ccc(-c2nnn[nH]2)cc1C(F)(F)F,70.9
